Experimental data as given in the supplement of paper PMC10849652.
The full data set covers some 8,800 targets. This sample favours those with a hit. About 0.5% of all pairs of compound and target were hits.

Experiments:
Experiment in all cases: log2 fold change, soluble protein after heating vs DMSO (PISA); higher = thermal stabilisation; K562 lysate, 10 uM; active = over 0.2 and 3.5 SD of the protein, either way, in both replicates (recomputed)
[1] = compound: C=CC(=O)N1CCC[C@@H](n2nc(-c3ccc(Oc4ccccc4)cc3)c3c(N)ncnc32)C1 [ibrutinib]
In short: (§1)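 Pellets of K562 cells were dounce-homogenised in PBS pH 7.4 with 1 mM MgCl2, and the crude extract was held at 1 mg/mL protein for a 30 min treatment with 10 μM compound. Aliquots were heated for 3 min over 48°C-58°C and pooled before NP-40 was added to 0.5% at 4°C. The supernatant from 21,000xg for 90 min was quantified by TMTpro 16plex LC-MS/MS with channel sums equalised. Values are reported from duplicates as log-two fold change in thermal stability relative to solvent controls.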

[2] = compound: CC(=O)c1cnc2ccc(-c3cc(Cl)c(O)c(Cl)c3)nc2c1N[C@H]1CC[C@H](CN(C)C)CC1
In short: as §1

[3] = compound: CC(C)(C)Cn1c(N)nc2ccc(-c3[nH]c(C(C)(C)C)nc3-c3ccc(F)cc3)nc21 [ralimetinib]
In short: as §1

[4] = compound: CC(C)(O)CC(=O)NCCn1ccc2ncnc(Nc3ccc(Oc4cccc(C(F)(F)F)c4)c(Cl)c3)c21
In short: as §1

[5] = compound: CC(C)C1=C2N=C(C=C(N2N=C1)NCC3=CC=CC=C3)NCCCCCCN
In short: as §1

[6] = compound: CC1=C(C(CC(=O)N1)C2=CC=C(C=C2)C(F)(F)F)C(=O)NC3=C(C=C4C(=C3)C=NN4)F
In short: as §1

[7] = compound: CC1=C(C=C(C=C1)NC(=O)C2=CC(=CC=C2)C(C)(C)C#N)NC3=CC4=C(C=C3)N=CN(C4=O)C
In short: as §1

[8] = compound: CC1=C(C=C(C=C1)NC(=O)C2=CC(=CC=C2)N(C)C)NC(=O)C3=CC=C(C=C3)O
In short: as §1

[9] = compound: CC1=CC=C(C=C1)SC2=C3C=C(SC3=CN=C2)C(=O)N
In short: as §1

[10] = compound: CCCS(=O)(=O)Nc1ccc(F)c(C(=O)c2c[nH]c3ncc(-c4ccc(Cl)cc4)cc23)c1F [vemurafenib]
In short: as §1

[11] = compound: CCCS(=O)(=O)Nc1ccc(F)c(C(=O)c2c[nH]c3ncc(Cl)cc23)c1F
In short: as §1

[12] = compound: CCN(CCCOc1ccc2c(Nc3cc(CC(=O)Nc4cccc(F)c4)[nH]n3)ncnc2c1)CCOP(=O)(O)O [barasertib]
In short: as §1

[13] = compound: CC[C@@H]1C(=O)N(C)c2cnc(Nc3ccc(C(=O)NC4CCN(C)CC4)cc3OC)nc2N1C1CCCC1
In short: as §1

[14] = compound: CC[C@@H]1C(=O)N(C)c2cnc(Nc3ccc(C(=O)N[C@H]4CC[C@H](N5CCN(CC6CC6)CC5)CC4)cc3OC)nc2N1C(C)C [volasertib]
In short: as §1

[15] = compound: CCn1c(C(=O)N(C2CC2)C2CC2)cc2c3c(ncn3C)c(Nc3cc(C)n(C)n3)nc21
In short: as §1

[16] = compound: CCn1cc(-c2ccnc3[nH]c(-c4cccc(CN(C)C)c4)cc23)c(-c2ccc(NC(=O)N(C)C)cc2)n1
In short: as §1

[17] = compound: CN1CCC(CNc2ccc3ncc(-c4cccc(OC(F)(F)F)c4)n3n2)CC1
In short: as §1

[18] = compound: CN1CCN(c2nc(C3=C(c4c[nH]c5ccccc45)C(=O)NC3=O)c3ccccc3n2)CC1 [sotrastaurin]
In short: as §1

[19] = compound: CC1=C(C2=C(C=C1)C(=O)C3=CC=CC=C3N2CCCN)C
In short: as §1

[20] = compound: CN1CCN(CCOc2cc(OC3CCOCC3)c3c(Nc4c(Cl)ccc5c4OCO5)ncnc3c2)CC1 [saracatinib]
In short: as §1

Measured: log2 fold change

SNUPN (UniProt O95149)
Chain of UniProt O95149 (O95149 whole entry, looked up): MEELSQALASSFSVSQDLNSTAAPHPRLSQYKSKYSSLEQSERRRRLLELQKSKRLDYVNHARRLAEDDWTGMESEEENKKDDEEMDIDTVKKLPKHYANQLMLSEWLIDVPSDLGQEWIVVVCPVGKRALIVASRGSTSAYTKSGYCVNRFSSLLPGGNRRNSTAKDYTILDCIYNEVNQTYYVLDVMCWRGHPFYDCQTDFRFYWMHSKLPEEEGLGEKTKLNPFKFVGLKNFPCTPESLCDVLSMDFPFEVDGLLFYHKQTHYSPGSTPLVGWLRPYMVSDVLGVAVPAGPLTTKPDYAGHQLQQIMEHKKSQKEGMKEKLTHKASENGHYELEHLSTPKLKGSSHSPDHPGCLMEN
inactive: [1] -0.072 | [2] 0.001 | [3] -0.008 | [4] -0.068 | [5] -0.116 | [6] -0.065 | [7] 0.001 | [8] -0.036 | [9] 0.027 | [10] -0.008 | [11] 0.007 | [12] 0.06 | [13] -0.082 | [14] 0.04 | [15] 0.051 | [16] -0.024 | [17] -0.036 | [18] 0.028

SSB (UniProt E7ERC4)
active: [16] 1.92
inactive: [1] 0.14 | [2] -0.087 | [3] -0.009 | [4] -0.075 | [5] -0.046 | [6] 0.062 | [19] 0.014 | [7] 0.239 | [8] 0.093 | [9] -0.013 | [10] 0.111 | [11] 0 | [12] -0.04 | [13] -0.281 | [14] 0.003 | [15] -0.134 | [17] -0.377 | [20] 0.013 | [18] -0.012

SURF2 (UniProt Q15527)
Chain of UniProt Q15527 (Q15527 whole entry, looked up): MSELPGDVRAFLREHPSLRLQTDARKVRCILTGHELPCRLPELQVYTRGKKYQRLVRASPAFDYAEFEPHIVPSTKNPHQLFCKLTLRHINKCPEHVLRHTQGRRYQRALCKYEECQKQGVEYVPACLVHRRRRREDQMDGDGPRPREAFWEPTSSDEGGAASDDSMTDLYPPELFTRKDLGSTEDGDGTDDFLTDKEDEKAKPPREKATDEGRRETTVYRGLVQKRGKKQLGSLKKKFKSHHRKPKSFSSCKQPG
inactive: [1] 0.001 | [2] -0.019 | [3] -0.147 | [4] -0.038 | [6] 0.103 | [19] 0.018 | [7] 0.026 | [8] 0.031 | [9] -0.02 | [10] -0.009 | [11] -0.002 | [12] -0.007 | [13] 0.049 | [14] 0.002 | [15] 0.127 | [16] -0.063 | [17] 0.02 | [20] 0.004 | [18] -0.007

SPAG5 (UniProt Q96R06)
Chain of UniProt Q96R06 (Q96R06 whole entry, looked up): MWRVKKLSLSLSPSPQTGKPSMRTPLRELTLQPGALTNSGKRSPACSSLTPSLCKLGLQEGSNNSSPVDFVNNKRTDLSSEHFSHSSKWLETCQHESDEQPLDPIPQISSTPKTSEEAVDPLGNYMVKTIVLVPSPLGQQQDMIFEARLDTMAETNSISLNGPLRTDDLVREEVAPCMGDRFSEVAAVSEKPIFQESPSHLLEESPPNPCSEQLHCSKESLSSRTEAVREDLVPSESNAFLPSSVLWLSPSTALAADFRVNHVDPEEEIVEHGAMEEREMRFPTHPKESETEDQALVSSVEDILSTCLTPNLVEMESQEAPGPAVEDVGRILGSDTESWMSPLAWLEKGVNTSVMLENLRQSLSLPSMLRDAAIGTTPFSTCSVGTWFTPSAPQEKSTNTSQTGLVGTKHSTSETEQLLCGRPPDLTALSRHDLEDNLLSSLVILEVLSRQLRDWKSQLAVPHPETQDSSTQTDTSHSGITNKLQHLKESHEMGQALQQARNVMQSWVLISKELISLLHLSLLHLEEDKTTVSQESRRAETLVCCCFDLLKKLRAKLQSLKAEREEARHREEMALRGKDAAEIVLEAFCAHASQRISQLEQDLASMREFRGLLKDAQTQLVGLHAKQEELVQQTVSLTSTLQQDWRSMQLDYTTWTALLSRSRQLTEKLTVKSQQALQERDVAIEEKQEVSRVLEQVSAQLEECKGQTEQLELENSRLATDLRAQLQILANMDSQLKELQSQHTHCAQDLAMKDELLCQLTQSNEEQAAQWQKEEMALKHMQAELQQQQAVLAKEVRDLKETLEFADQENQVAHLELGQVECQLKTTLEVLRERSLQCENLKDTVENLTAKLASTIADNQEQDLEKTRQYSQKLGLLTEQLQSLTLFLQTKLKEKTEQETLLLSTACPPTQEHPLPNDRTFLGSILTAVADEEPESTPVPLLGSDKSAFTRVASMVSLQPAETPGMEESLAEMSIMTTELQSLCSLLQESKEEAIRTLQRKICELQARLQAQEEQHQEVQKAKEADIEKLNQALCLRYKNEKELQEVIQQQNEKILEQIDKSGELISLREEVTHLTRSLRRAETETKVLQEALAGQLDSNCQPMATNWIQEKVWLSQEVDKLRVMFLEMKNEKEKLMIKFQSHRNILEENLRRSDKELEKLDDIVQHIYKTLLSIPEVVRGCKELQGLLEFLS
inactive: [1] -0.005 | [2] 0.039 | [3] -0.001 | [4] 0.017 | [5] -0.013 | [6] 0.03 | [19] -0.024 | [7] -0.024 | [8] 0.008 | [9] -0.005 | [10] -0.007 | [11] 0.04 | [12] 0.025 | [13] -0.016 | [14] -0.004 | [15] -0.01 | [16] -0.004 | [17] -0.174 | [20] 0.004 | [18] 0.009

STK26 (UniProt Q9P289)
inactive: [1] -0.043 | [2] 0.113 | [3] -0.018 | [4] 0.004 | [5] -0.015 | [6] -0.021 | [19] 0.006 | [7] -0.028 | [8] 0.035 | [9] -0.025 | [10] 0.021 | [11] -0.008 | [12] -0.009 | [13] -0.032 | [14] -0.064 | [15] 0.037 | [16] -0.045 | [17] -0.048 | [20] -0.02 | [18] 0.006

SH3GL1 (UniProt Q99961)
inactive: [1] -0.004 | [2] 0 | [3] 0.031 | [4] 0.006 | [5] -0.015 | [6] -0.03 | [19] 0.017 | [7] 0.025 | [8] 0.006 | [9] -0.012 | [10] -0.002 | [11] -0.01 | [12] -0.019 | [13] 0.044 | [14] -0.004 | [15] 0.018 | [16] 0.044 | [17] -0.022 | [20] 0.011 | [18] -0.03

TAOK2 (UniProt Q9UL54)
Chain of UniProt Q9UL54 (Q9UL54 whole entry, looked up): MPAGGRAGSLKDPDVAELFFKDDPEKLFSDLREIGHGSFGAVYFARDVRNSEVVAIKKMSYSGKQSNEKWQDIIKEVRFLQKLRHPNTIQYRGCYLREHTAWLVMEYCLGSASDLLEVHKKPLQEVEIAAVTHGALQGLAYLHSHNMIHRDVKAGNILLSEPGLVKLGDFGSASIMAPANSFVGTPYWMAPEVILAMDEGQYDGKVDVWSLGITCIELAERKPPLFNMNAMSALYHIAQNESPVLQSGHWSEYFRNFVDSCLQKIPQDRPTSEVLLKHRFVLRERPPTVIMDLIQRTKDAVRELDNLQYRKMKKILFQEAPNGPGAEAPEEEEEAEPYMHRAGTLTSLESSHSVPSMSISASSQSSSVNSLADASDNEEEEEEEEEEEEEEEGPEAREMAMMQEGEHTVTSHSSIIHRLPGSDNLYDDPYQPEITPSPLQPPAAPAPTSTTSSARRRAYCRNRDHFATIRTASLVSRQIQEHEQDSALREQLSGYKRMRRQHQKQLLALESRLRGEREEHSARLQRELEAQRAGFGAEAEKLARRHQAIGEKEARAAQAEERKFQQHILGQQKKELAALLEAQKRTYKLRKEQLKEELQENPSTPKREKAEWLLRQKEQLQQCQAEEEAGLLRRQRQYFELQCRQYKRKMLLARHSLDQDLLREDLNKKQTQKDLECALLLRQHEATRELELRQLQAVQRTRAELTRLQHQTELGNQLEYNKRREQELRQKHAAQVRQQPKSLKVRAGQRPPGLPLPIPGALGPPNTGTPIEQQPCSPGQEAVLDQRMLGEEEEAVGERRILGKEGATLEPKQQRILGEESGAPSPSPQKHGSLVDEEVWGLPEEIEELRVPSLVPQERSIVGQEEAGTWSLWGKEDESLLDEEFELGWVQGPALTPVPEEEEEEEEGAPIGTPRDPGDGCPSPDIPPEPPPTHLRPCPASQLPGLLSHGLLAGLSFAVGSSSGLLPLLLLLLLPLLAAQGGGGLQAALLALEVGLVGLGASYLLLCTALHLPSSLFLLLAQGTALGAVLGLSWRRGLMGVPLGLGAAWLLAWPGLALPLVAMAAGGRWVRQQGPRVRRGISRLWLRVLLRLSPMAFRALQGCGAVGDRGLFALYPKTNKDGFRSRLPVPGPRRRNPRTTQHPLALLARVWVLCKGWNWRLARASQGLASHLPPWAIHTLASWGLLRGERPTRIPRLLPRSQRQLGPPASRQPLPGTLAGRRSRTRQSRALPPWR
inactive: [1] -0.009 | [2] 0.151 | [3] -0.035 | [4] -0.033 | [6] -0.072 | [19] -0.053 | [7] -0.037 | [8] -0.044 | [9] 0.024 | [10] -0.039 | [11] -0.041 | [12] 0.059 | [13] 0.021 | [14] -0.056 | [15] -0.077 | [16] -0.005 | [17] -0.003 | [20] -0.005 | [18] 0.109

STK11IP (UniProt Q8N1F8)
Chain of UniProt Q8N1F8 (Q8N1F8 whole entry, looked up): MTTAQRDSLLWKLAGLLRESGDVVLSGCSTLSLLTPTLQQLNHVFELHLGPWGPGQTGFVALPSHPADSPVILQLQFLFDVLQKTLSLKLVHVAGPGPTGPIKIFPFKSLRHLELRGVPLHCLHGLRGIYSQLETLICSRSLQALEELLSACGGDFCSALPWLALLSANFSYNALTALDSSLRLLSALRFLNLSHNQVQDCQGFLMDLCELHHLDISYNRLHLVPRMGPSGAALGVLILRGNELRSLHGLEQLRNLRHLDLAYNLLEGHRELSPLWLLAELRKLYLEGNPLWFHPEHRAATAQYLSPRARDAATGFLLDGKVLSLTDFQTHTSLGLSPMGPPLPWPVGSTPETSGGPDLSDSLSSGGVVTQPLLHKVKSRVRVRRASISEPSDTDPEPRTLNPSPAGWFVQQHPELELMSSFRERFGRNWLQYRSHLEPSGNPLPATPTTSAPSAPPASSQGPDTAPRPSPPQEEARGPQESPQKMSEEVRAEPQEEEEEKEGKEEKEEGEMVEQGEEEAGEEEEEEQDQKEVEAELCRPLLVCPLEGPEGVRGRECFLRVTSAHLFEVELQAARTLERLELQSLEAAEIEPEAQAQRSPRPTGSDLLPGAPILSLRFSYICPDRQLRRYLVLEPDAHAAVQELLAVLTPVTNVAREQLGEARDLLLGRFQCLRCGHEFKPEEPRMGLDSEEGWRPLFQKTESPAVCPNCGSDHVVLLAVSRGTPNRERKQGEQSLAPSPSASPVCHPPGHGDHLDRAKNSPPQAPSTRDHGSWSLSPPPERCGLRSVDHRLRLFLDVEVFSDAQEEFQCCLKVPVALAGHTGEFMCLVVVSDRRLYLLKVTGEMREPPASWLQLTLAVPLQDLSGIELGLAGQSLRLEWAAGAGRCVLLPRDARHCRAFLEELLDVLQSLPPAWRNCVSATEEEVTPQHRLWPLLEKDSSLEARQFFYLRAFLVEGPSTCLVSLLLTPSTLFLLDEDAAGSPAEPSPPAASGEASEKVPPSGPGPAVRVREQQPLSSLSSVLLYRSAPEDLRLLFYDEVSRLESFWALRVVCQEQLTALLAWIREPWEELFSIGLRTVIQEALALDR
inactive: [1] -0.016 | [2] -0.024 | [3] 0.044 | [4] -0.055 | [5] 0 | [6] 0.046 | [19] 0.024 | [7] -0.009 | [8] 0 | [9] 0.015 | [10] -0.016 | [11] 0.018 | [12] -0.04 | [13] 0.075 | [14] -0.067 | [15] 0.002 | [16] 0.015 | [17] -0.072 | [20] 0.012 | [18] 0.016

SMYD3 (UniProt Q9H7B4)
Chain of UniProt Q9H7B4 (Q9H7B4 whole entry, looked up): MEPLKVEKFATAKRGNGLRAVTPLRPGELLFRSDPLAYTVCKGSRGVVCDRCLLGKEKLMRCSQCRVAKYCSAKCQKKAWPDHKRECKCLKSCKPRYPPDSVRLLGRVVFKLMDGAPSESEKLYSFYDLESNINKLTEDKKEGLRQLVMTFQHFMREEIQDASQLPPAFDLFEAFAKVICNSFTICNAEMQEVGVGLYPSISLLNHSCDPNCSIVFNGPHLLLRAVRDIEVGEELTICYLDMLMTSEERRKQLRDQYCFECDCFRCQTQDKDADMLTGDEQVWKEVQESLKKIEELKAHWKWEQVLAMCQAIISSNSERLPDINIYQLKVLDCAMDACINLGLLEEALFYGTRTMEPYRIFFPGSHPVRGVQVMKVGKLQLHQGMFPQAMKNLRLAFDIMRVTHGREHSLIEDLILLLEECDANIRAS
inactive: [1] -0.009 | [2] -0.002 | [3] 0.032 | [4] -0.012 | [5] 0.034 | [6] -0.037 | [19] -0.028 | [7] 0.038 | [8] 0.036 | [9] -0.027 | [10] 0.036 | [11] 0.013 | [12] 0.017 | [13] -0.137 | [14] -0.051 | [15] -0.02 | [20] 0.045 | [18] -0.005

SRGN (UniProt P10124)
Chain of UniProt P10124 (P10124 whole entry, looked up): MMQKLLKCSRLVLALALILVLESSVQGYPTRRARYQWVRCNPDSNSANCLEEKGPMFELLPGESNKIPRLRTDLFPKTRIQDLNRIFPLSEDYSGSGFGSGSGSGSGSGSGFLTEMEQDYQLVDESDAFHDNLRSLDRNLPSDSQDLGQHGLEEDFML
inactive: [1] 0.109 | [2] 0.084 | [3] 0.001 | [4] -0.159 | [5] -0.018 | [19] -0.079 | [7] 0.104 | [8] -0.064 | [9] -0.064 | [10] 0.177 | [11] 0.093 | [12] -0.033 | [13] 0.059 | [14] -0.086 | [15] -0.005 | [16] -0.022 | [17] 0.101 | [20] 0.043 | [18] 0.069

SNRPD3 (UniProt P62318)
Chain of UniProt P62318 (P62318 whole entry, looked up): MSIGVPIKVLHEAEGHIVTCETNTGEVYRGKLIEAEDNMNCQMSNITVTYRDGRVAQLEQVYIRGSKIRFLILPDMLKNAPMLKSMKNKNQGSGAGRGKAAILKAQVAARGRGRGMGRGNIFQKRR
inactive: [1] -0.033 | [2] 0.035 | [3] 0.067 | [4] -0.018 | [5] -0.05 | [6] 0.017 | [19] 0.019 | [7] -0.012 | [8] -0.004 | [9] -0.008 | [10] 0.022 | [11] -0.012 | [12] -0.006 | [13] -0.049 | [14] -0.004 | [15] 0.052 | [16] -0.254 | [17] 0.135 | [20] 0.046 | [18] 0.024

SPHK1 isoform 2 (UniProt Q9NYA1)
inactive: [1] -0.088 | [2] 0.029 | [3] 0.124 | [4] 0.061 | [5] 0.021 | [6] 0.041 | [19] 0.041 | [8] -0.061 | [9] -0.036 | [10] -0.009 | [11] 0.034 | [12] 0.008 | [13] -0.051 | [14] -0.022 | [15] 0.171 | [16] -0.003 | [17] 0.056 | [20] 0.086 | [18] 0.029
active: [7] -0.276
